High-throughput results from PubChem.
The sample as a whole holds a higher share of hits than the screen did.
GBA enhancer – GBA activity enhancers in patient fibroblasts, primary screen, cell-based | L444P Gaucher fibroblasts, 4-MU-glucoside fluorescence, 3 days | activation, % at 10 µM | 30,000 tested, 0.44% active | Lysosomal acid glucosylceramidase (Homo sapiens), P04062; in the data active = activation above about 65%;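 also: 0% = vehicle wells and 100% = positive control wells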
Target sequence (P04062 whole entry L483P): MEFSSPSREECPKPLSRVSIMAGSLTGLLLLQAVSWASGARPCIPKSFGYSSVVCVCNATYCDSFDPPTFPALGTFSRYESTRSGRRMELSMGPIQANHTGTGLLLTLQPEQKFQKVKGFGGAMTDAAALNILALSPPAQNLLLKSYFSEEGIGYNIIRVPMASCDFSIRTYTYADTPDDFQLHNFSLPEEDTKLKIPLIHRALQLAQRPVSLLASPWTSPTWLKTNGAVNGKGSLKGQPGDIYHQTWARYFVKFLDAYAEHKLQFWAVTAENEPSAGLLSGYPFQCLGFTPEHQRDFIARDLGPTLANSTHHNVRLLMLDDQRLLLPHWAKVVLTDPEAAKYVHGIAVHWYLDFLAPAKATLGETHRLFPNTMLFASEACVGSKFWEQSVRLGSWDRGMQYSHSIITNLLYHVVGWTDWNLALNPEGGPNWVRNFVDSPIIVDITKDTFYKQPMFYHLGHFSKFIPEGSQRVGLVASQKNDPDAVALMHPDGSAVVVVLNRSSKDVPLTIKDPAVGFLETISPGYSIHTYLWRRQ
Starred values were filed as active, the others as inactive.

SMILES	GBA enhancer
CCOC(=O)c1c(C)n(C)c2ccc(OC)c(NC(=O)CN3CCN(C(=O)c4ccco4)CC3)c12	-6.7
CCN1C(=O)CC(C(=O)O)SC1=Nc1ccc(OC)cc1 (stereo unspecified)	-1.0
Cc1ccc(C)c(N(C)S(=O)(=O)c2cccc3nsnc23)c1	77.2*
CCCCN1C(=O)C2C(C(=O)Nc3cccc(OC)c3)C3C=CC2(O3)C1C(=O)NC1CCCCC1C (stereo unspecified)	-2.7
O=C(Nc1ccc2oc(=O)ccc2c1)c1cccnc1	-34.5
O=C(CCCC(=O)N1CCCc2ccccc21)N1CCCc2ccccc21	-10.6
CCN1CCN(CCCNC(=O)c2cc3cc4ccc(OC)cc4nc3o2)CC1	93.7*
O=C(CCN1CCN(c2ccccc2F)CC1)Nc1ccc2c(c1)OCO2	-25.9
Cc1cc(C)cc(NC(=O)CN(C)S(=O)(=O)c2cccc3nsnc23)c1	-40.1
Cc1ccc(-c2noc(CCC(=O)N3CCCc4ccccc43)n2)cc1	-8.1
O=C(Nc1ccc(Cl)c(C(F)(F)F)c1)C1CCCN(S(=O)(=O)c2cnc[nH]2)C1 (stereo unspecified)	-39.5
CSc1nc2ccccc2n1CC(=O)Nc1c(C)n(C)n(-c2ccccc2)c1=O	-12.2
Cc1ccc(C(=O)NCC(=O)OCC(=O)c2c(N)n(C)c(=O)n(C)c2=O)s1	-3.0
O=C(CSCc1ccc(Cl)cc1)c1ccco1	-5.2
COC(=O)c1ccc(CSc2nc(C)nc3c2c(=O)n(C)c(=O)n3C)o1	-14.9
COc1ccc(S(=O)(=O)N(Cc2ccccc2)Cc2nc(-c3ccccc3)no2)cc1	0.4
Cc1ccc(NC(=O)CN(C)S(=O)(=O)c2cccc3nsnc23)cc1C	-47.1
O=S(=O)(NCc1ccc2c(c1)OCO2)c1cccc(S(=O)(=O)N2CCOCC2)c1	-4.2
CCOC(=O)c1cnn(CCOC(=O)Cc2cccs2)c1NC(=O)Cc1cccs1	-9.4
CCCC12CN3CC(CCC)(CN(C1)C3C(O)C(O)C(O)CO)C2=O (stereo unspecified)	5.9
O=C1CCC(=O)N1CCCCCc1nc(-c2ccccc2)no1	-4.4
CCOC(=O)c1c(N)nn(C(=O)C(C)C)c1-c1ccccc1	-4.3
Nc1nonc1-c1noc(CCCCCN2C(=O)c3ccccc3C2=O)n1	479.4*
Cc1cc(C)nc(SCc2nnc(SCC(=O)Nc3ccccc3C)n2Cc2ccco2)n1	-3.4
COc1cccc(N2CCN(C(=O)CCn3c(=S)[nH]c4cc5c(cc4c3=O)OCO5)CC2)c1	14.3
SMILES	GBA enhancer
CCOc1ccccc1NC(=O)c1ccc(F)c(S(=O)(=O)N2CCC3(CC2)OCCO3)c1	-4.8
Cc1ccc(S(=O)(=O)c2cc3c(=O)n4ccccc4nc3n(CC3CCCO3)c2=N)cc1 (stereo unspecified)	-3.7
COc1cccc(NC(=O)C2C3C=CC4(O3)C2C(=O)N(C(C)C)C4C(=O)NC2CCCCC2C)c1 (stereo unspecified)	68.2*
Cc1ccc(-n2c(=O)c(C#N)cc3c(=O)n4ccccc4nc32)cc1	134.0*
COC(=O)n1c(SC)nc2ccccc21	-10.4
COc1ccc2cc3cc(C(=O)NCCc4ccc(OC)c(OC)c4)oc3nc2c1	-50.5
OCc1nc2ccccc2n1C/C=C/c1ccccc1	-27.2
Cn1c(-c2ccccc2)cc2c3no[n+]([O-])c3ccc21	27.8
O=C(CCCn1c(=S)[nH]c2cc3c(cc2c1=O)OCO3)N1CCN(c2ncccn2)CC1	79.3*
Clc1ccc(OCc2nnc3n2N=C(c2ccc4c(c2)OCCO4)CS3)c(Cl)c1	-27.3
Cc1csc2c(C#N)c(=O)c3c(n12)CCC3	-1.1
CCN1CC=C2C(C1)C(c1ccc(Cl)s1)C(C#N)=C(N)C2(C#N)C#N (stereo unspecified)	-5.9
O=C(O)c1ccc2c(c1)C(c1ccccc1)OC2=O (stereo unspecified)	78.3*
CCOC(=O)N1CCN(C(=O)c2ccc3c(=O)n(Cc4ccccc4)c(=S)[nH]c3c2)CC1	69.2*
COc1cccc(-n2nnc3c(=O)n(Cc4ccccc4Cl)cnc32)c1	25.5
Cn1c(=O)cc(SCC(=O)NCCN2CCN(c3ccccc3F)CC2)c2cc(Cl)ccc21	-41.2
O=C(Nc1cccc(NS(=O)(=O)c2ccc(S(=O)(=O)NC3CC3)cc2)c1)c1ccccn1	3.5
N#Cc1cc2c(=O)n3ccccc3nc2n(CCCn2ccnc2)c1=N	-14.4
Cc1ccccc1-n1c(SCC(=O)c2cc(C)n(C)c2C)nnc1-c1ccncc1	11.7
COc1ccc2cc3cc(C(=O)NCCCN4CCOCC4)oc3nc2c1	10.8
O=C(CCS(=O)(=O)c1cccc2nonc12)NCCc1ccccc1	-8.1
Cn1cnnc1SCCn1c(N2CCCCC2)nc2c1c(=O)[nH]c(=O)n2C	-7.4
Cc1cccn2c(=O)c3cc(C(=O)NCCCN4CCCC4=O)n(C)c3nc12	-12.4
CCCN(CCC)CCCNC(=O)c1cc2cc3ccc(OC)cc3nc2o1	47.6
O=C(CCS(=O)(=O)c1cccc2nonc12)N1CCCc2ccccc21	72.5*
N#Cc1c2n(c3c(=O)n(Cc4ccccc4Cl)cnc13)CCCCC2	68.0*
